Results as given in PubChem BioAssay (NCATS).
“And” between values parts separate entries of the source, which are not always exact repeats. Equal entries are not always repeated. Results filed as inconclusive are left out. The source made the active and inactive calls. Calls follow the shape of the dose curve; as a rule, active = well fitted curve in the direction sought with a large enough effect; inconclusive = small, poorly fitted or top-dose-only effect, or another doubt; inactive = no such curve, though single readings can be large; an effect the other way counts as inactive or inconclusive.

Tests used:
[1] = test system: CRL-7250; assay: Cytotoxic Profiling of Annotated Libraries Using Quantitative High-Throughput Screening (AID 1296008); conditions: Five cell lines viability, CellTiter-Glo ATP luminescence, 48-72 h; max response: stronger effect = lower value; also: nearly all actives have a fitted effect of over 60% in size; also: potency is read from the fitted curve at half-maximal effect; as to max response: % is scaled to controls: 0 for no effect and ±100 for the full control effect
Outline: (§1)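 Cells exposed to compounds for 48 or 72 hr at 37 degrees Celsius. Viability read as ATP-coupled luminescence with CellTiter-Glo after 10 min at room temperature.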

[2] = test system: HEK293; assay: as above; conditions: Five cell lines viability, CellTiter-Glo ATP luminescence, 48-72 h; max response: stronger effect = lower value
Outline: as §1

[3] = test system: HaCat; assay: as above; conditions: Five cell lines viability, CellTiter-Glo ATP luminescence, 48-72 h; max response: stronger effect = lower value
Outline: as §1

[4] = test system: KB-3-1; assay: as above; conditions: Five cell lines viability, CellTiter-Glo ATP luminescence, 48-72 h; max response: stronger effect = lower value
Outline: as §1

[5] = test system: NIH3T3; assay: as above; conditions: Five cell lines viability, CellTiter-Glo ATP luminescence, 48-72 h; max response: stronger effect = lower value
Outline: as §1

[6] = test system: HEK293T; assay: qHTS assay to identify novel small-molecules to repurpose for Merkel cell carcinoma treatment (AID 1296009); conditions: MCC and control cell lines, CellTiter-Glo viability, 72 h; series mostly up to 44.8 µM; also: nearly all actives have a fitted effect of over 60% in size
Outline: (§2)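 Cells were incubated with compound for 72 hr at 37 degree celsius before CellTiter-Glo addition. Luminescence was normalized with no-cell wells as full cytotoxicity and DMSO as baseline.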

[7] = test system: C33A; assay: Primary qHTS to identify gynecologic anti-cancer compounds using libraries of approved drugs and bioactive compounds (AID 1345084); conditions: Gynecologic cancer cell panel viability, ATPlite luminescence, 48 h; series mostly up to 57.5 µM; also: nearly all actives have a fitted effect of over 55% in size; also: potency is read from the fitted curve at half-maximal effect
Outline: (§3)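 Cells, 1,000 per well, plated 16 h, then exposed 48 h at 37 C to compounds. Viability by ATPlite luminescence after 15 min at room temperature.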

[8] = test system: CAOV3; assay: as above; conditions: Gynecologic cancer cell panel viability, ATPlite luminescence, 48 h; series mostly up to 57.5 µM
Outline: as §3

[9] = test system: CASKI; assay: as above; conditions: Gynecologic cancer cell panel viability, ATPlite luminescence, 48 h; series mostly up to 57.5 µM
Outline: as §3

[10] = test system: Es-2; assay: as above; conditions: Gynecologic cancer cell panel viability, ATPlite luminescence, 48 h; series mostly up to 57.5 µM
Outline: as §3

[11] = test system: HeLa; assay: as above; conditions: Gynecologic cancer cell panel viability, ATPlite luminescence, 48 h; series mostly up to 57.5 µM
Outline: as §3

[12] = test system: NIH3T3; assay: qHTS assay to identify novel small-molecules to repurpose for Merkel cell carcinoma treatment (AID 1296009); conditions: MCC and control cell lines, CellTiter-Glo viability, 72 h; at 44.8 µM (top of the series) unless noted; also: nearly all actives have a fitted effect of over 60% in size
Outline: as §2

C[C@@H](OC(=O)/C=C/c1ccc(O)cc1)C1=C[C@]2(C=C[C@@H]3C(C(=O)O)=CO[C@@H](O[C@@H]4O[C@H](CO[C@@H]5O[C@H](CO)[C@@H](O)[C@H](O)[C@H]5O)[C@@H](O)[C@H](O)[C@H]4O)[C@@H]32)OC1=O
inactive: max response [1] 1.07% | outcome [2] | max response [3] 4.46% | max response [4] 4.2% | max response [5] 2.02% | Potency [6] | Potency [7] | Potency [8] | Potency [9] | Potency [10] | Potency [11]

Cc1ccc(C(=O)Nc2ccc(Oc3cc4cnn(C)c4cc3-c3cn[nH]c3)c(F)c2)c(=O)n1-c1ccc(F)cc1
active: Potency [1] 4.67 µM | Potency [2] 5.8 µM and 3.31 µM | Potency [3] 16.6 µM | Potency [4] 5.17 µM | Potency [5] 4.11 µM | Potency [8] 8.91 µM
inactive: Potency [7] | Potency [10]

COC1=CC(=O)O[C@@H](CCc2ccccc2)[C@@H]1O
inactive: max response [1] -14.6% | outcome [2] | max response [3] -13% | max response [4] 5.84% | max response [5] 3.13% | Potency [6] | Potency [7] | Potency [8] | Potency [9] | Potency [10] | Potency [11]

C/C=C(\C)C(=O)O[C@H]1[C@@H](O[C@]2(COC(=O)CC(C)C)O[C@H](COC(=O)C(C)C)[C@@H](OC(C)=O)[C@@H]2O)O[C@H](COC(C)=O)[C@@H](O)[C@@H]1O
inactive: outcome [1] | outcome [2] | max response [3] 0.832% | max response [4] 4.8% | max response [5] 0.154% | Potency [6] | Potency [7] | Potency [8] | Potency [9] | Potency [10] | Potency [11]

NC(=O)c1ccc(OCC2NC(=O)C3CCCN3C2=O)cc1 (stereo unspecified)
inactive: max response [1] -2.01% | outcome [2] | max response [3] -3.74% | max response [4] 6.37% | outcome [5] | Potency [6] | Potency [7] | Potency [8] | Potency [9] | Potency [10] | Potency [11]

C[C@@H]1CC[C@]2(C(=O)O)CC[C@]3(C(=O)O)C(=CCC4[C@@]5(C)CC[C@H](O[C@@H]6O[C@@H](C)[C@H](O[C@@H]7O[C@H](CO)[C@@H](O)[C@H](O)[C@H]7O)[C@@H](O)[C@H]6O)C(C)(C)C5CC[C@]43C)C2[C@H]1C (stereo partly specified)
inactive: max response [1] 0.369% | outcome [2] | max response [3] -0.856% | outcome [4] | outcome [5] | Potency [6] | Potency [7] | Potency [8] | Potency [9] | Potency [10] | Potency [11]

COc1ncc(-c2ccc3c(Nc4cc(Oc5cc(F)cc(F)c5)cc(C(=O)O)c4)c(S(=O)(=O)NC4CC4)cnc3c2)c(OC)n1
inactive: max response [1] -7.5% and -5.78% | max response [2] 0.563% and -20.6% | max response [3] -12% and 2.17% | outcome [4] | max response [5] 3.25% and -1.23% | Potency [7] | Potency [8] | Potency [9] | Potency [10] | Potency [11]

Nc1ccn([C@@H]2C(F)=C(CO)[C@@H](O)[C@H]2O)c(=O)n1
active: Potency [2] 920 nM and 933 nM | Potency [3] 18.4 µM | Potency [4] 9.2 µM | Potency [5] 4.61 µM and 3.71 µM
inactive: max response [1] -25.3% | Potency [7] | Potency [8] | Potency [9] | Potency [11]

C[C@@H]1C(=O)O[C@H]2CC34[C@H]5C[C@@H](C(C)(C)C)C36[C@@H](OC(=O)[C@@H]6O)O[C@@]4(C(=O)O5)[C@]21O (stereo partly specified)
inactive: max response [1] 3.21% | outcome [2] | max response [3] -17.8% | max response [4] -3.91% | max response [5] 1.08% | Potency [6] | Potency [7] | Potency [8] | Potency [9] | Potency [10] | Potency [11]

CC1(C)O[C@]23C[C@H]1C[C@H](OC(=O)c1ccoc1)[C@]2(C)[C@@H](OC(=O)c1ccoc1)CCC3(C)O (stereo partly specified)
inactive: max response [1] 0.391% | outcome [2] | max response [3] 2.39% | max response [4] 7.96% | max response [5] -0.102% | Potency [6] | Potency [7] | Potency [8] | Potency [9] | Potency [10] | Potency [11]

CC1(C)O[C@@]2(C)CC[C@@H]1C[C@@H]2OC1OC(CO)C(O)C(O)C1O (stereo partly specified)
inactive: outcome [1] | outcome [2] | max response [3] -5.55% | outcome [4] | max response [5] -8.31% | Potency [6] | Potency [7] | Potency [8] | Potency [9] | Potency [10] | Potency [11]

C#C[C@]1(O)CC[C@H]2[C@@H]3CCC4=C/C(=N/O)CC[C@@H]4[C@H]3CC[C@@]21CC
active: Potency [11] 14.1 µM
inactive: max response [1] 4.4% | max response [2] -0.147% | max response [3] -21.3% | max response [4] -19.2% and -21.5% | outcome [5] | outcome [12] | Potency [8] | Potency [10]

O=C1NC(Cc2ccc(O)cc2)C(=O)N2CCCC12 (stereo unspecified)
inactive: max response [1] -11.1% | outcome [2] | max response [3] -15.4% | max response [4] 8.78% | max response [5] -0.188% | Potency [6] | Potency [7] | Potency [8] | Potency [9] | Potency [10] | Potency [11]

COC(=O)C1=CO[C@@H](O[C@@H]2O[C@H](CO)[C@@H](O)[C@H](O)[C@H]2O)[C@@H]2[C@@H](C)[C@@H](O)C[C@H]12
inactive: max response [1] -3.5% | outcome [2] | max response [3] -10.2% | outcome [4] | max response [5] 2.94% | Potency [6] | Potency [7] | Potency [8] | Potency [9] | Potency [10] | Potency [11]
